{
  "source": "PubChem BioAssay AID372",
  "about": "(MTDP, 2006)",
  "note": "Out of some 100,000 compounds screened, about 770 (0.77%) were called active. The sample holds actives, similar compounds and a random draw of the others, so the mix is not that of the screen. No stated cut-off is given here; in the data, active means inhibition above about 50%; inactive means the rest.",
  "data": [
    {"target": "Gag-Pol polyprotein (Human immunodeficiency virus type 1 group M subtype B (isolate HXB2)) (UniProt P04585)", "assay": "RNase H inhibition, HIV 1 Gag Pol polyprotein, FRET biochemical assay, screening (AID 372)", "conditions": "HIV-1 RT RNase H, FRET RNA/DNA substrate fluorescence; at 10 µM; active compounds read high", "values": [
      {"compound": "O=C(N/N=C/c1ccc(Cl)cc1Cl)c1cc(Br)ccc1O", "inhibition": "0% (inactive)"},
      {"compound": "O=C1c2ccc3c4c(ccc(c24)C(=O)N1/N=C/c1ccco1)CC3", "inhibition": "3% (inactive)"},
      {"compound": "CCCC(C)C(=O)Nc1cccc(C)c1C", "note": "(stereo not drawn)", "inhibition": "10% (inactive)"},
      {"compound": "CCOc1cc(/C=C/C(=O)O)c(Br)cc1OC", "inhibition": "8% (inactive)"},
      {"compound": "CC(C)(C)c1cc(CCC(=O)NCCO)cc(C(C)(C)C)c1O", "inhibition": "0% (inactive)"},
      {"compound": "N#C/C(=C/c1cn(-c2ccccc2)nc1-c1cc2ccccc2oc1=O)C(N)=O", "inhibition": "8% (inactive)"},
      {"compound": "C=C(C)COc1ccc2oc(-c3ccccc3)c(C(=O)OCC)c2c1", "inhibition": "0% (inactive)"},
      {"compound": "O=C(Nc1ccc(OC(F)(F)F)cc1)c1cccc(OCc2ccccc2)c1", "inhibition": "0% (inactive)"},
      {"compound": "O=C(CSc1nc2ccc(N3C(=O)c4ccccc4C3=O)cc2s1)Nc1ccc(F)cc1", "inhibition": "11% (inactive)"},
      {"compound": "CC(=O)Nc1ccc(N2C(=O)c3cccc4c(C(=O)c5ccccc5)ccc(c34)C2=O)cc1", "inhibition": "20% (inactive)"},
      {"compound": "COc1ccc(N2N=C(c3ccc(C)cc3)CC2c2cccs2)cc1", "note": "(stereo not drawn)", "inhibition": "6% (inactive)"},
      {"compound": "CCOC(=O)c1c(NC(C)=O)sc2c1CCc1ccccc1-2", "inhibition": "1% (inactive)"},
      {"compound": "O=C(O)c1c(Br)c(Br)c(Br)c(Br)c1C(=O)NCCC1=CCCCC1", "inhibition": "0% (inactive)"},
      {"compound": "CC1=NN(c2ccc(S(N)(=O)=O)cc2)C(=O)/C1=C\\c1cccc([N+](=O)[O-])c1", "inhibition": "12% (inactive)"},
      {"compound": "COc1cc(C2NC(=O)NC(C)=C2C(=O)OCc2ccc3c(c2)OCO3)cc(OC)c1OC", "note": "(stereo not drawn)", "inhibition": "9% (inactive)"},
      {"compound": "Cc1ccc(C(=O)Oc2ccccc2C(=S)N2CCOCC2)cc1", "inhibition": "0% (inactive)"},
      {"compound": "Cc1cccc(N2C(=O)C(Cl)=C(Cl)C2=O)c1C", "inhibition": "4% (inactive)"},
      {"compound": "Cc1ccc(-c2nc3ccccc3o2)cc1NC(=O)COc1ccccc1", "inhibition": "8% (inactive)"},
      {"compound": "O=C1NC(=S)N(c2ccc(Cl)cc2)C(=O)/C1=C/c1ccc(N2CCCC2)o1", "inhibition": "10% (inactive)"},
      {"compound": "COc1ccc(CC(=O)N2CCCc3ccccc32)cc1OC", "inhibition": "5% (inactive)"},
      {"compound": "Cc1ccc(/C(O)=C2/C(=O)C(=O)N(c3ccccc3)C2c2ccc([N+](=O)[O-])cc2)cc1", "note": "(stereo not drawn)", "inhibition": "0% (inactive)"},
      {"compound": "CCOc1ccc(-n2sc3c(c2=S)-c2ccc(OC)cc2NC3(C)C)cc1", "inhibition": "2% (inactive)"},
      {"compound": "Cc1cc(=O)[nH]c(N/N=C/c2ccc(O)cc2)n1", "inhibition": "2% (inactive)"},
      {"compound": "Cc1ccc(-n2nc3ccc(NC(=O)c4cccc([N+](=O)[O-])c4)cc3n2)cc1Cl", "inhibition": "43% (inactive)"},
      {"compound": "O=C(NC(=S)Nc1ccc(-c2nc3ncccc3o2)cc1)c1cccc(F)c1", "inhibition": "32% (inactive)"},
      {"compound": "Cc1ccc(/C=C2\\SC(=S)N(CCC(=O)Nc3ccc(S(N)(=O)=O)cc3)C2=O)cc1", "inhibition": "57% (active)"},
      {"compound": "COc1ccc(C)cc1NC(=O)C(=O)NCc1ccc(C)cc1", "inhibition": "5% (inactive)"},
      {"compound": "COc1ccc(/C=N/n2nnnc2N)cc1Br", "inhibition": "30% (inactive)"},
      {"compound": "COc1ccc(-c2ccccc2)cc1NCC1CC=CCC1", "note": "(stereo not drawn)", "inhibition": "21% (inactive)"},
      {"compound": "O=C(Nc1cccc2ccccc12)ON=C1c2ccccc2-c2ccccc21", "inhibition": "56% (active)"},
      {"compound": "COc1ccc(CC(=O)N/N=C/c2ccc(I)o2)cc1", "inhibition": "0% (inactive)"},
      {"compound": "CCOC(=O)C1=C(C)N=c2s/c(=C\\c3ccc(-c4cccc([N+](=O)[O-])c4)o3)c(=O)n2C1c1ccc(C)cc1", "note": "(stereo not drawn)", "inhibition": "19% (inactive)"},
      {"compound": "NC1=NC(=O)/C(=C/c2cccc(OS(=O)(=O)c3cccc([N+](=O)[O-])c3)c2)S1", "inhibition": "3% (inactive)"},
      {"compound": "CCOC(=O)COc1c(Cl)cc(/C=C2\\C(=O)NC(=O)N(c3ccc(F)cc3)C2=O)cc1Cl", "inhibition": "2% (inactive)"},
      {"compound": "COc1cc(C=O)ccc1OCCOc1cccc(Oc2ccccc2)c1", "inhibition": "21% (inactive)"},
      {"compound": "CC(C)(C)c1ccc(C(=O)NCCSc2ccc(Cl)cc2)cc1", "inhibition": "19% (inactive)"},
      {"compound": "CCOc1c(Br)cc(/C=C2N=C(/C=C/c3ccccc3)OC/2=O)cc1OC", "inhibition": "9% (inactive)"},
      {"compound": "Cn1c(O)c(C(=NCc2ccccc2)c2ccccc2)c(=O)n(C)c1=O", "inhibition": "8% (inactive)"},
      {"compound": "COc1cc(C(=O)N/C(=C/c2ccc(Br)cc2)C(=O)NC(C)C(=O)O)cc(OC)c1OC", "note": "(stereo not drawn)", "inhibition": "3% (inactive)"},
      {"compound": "CC1=C(C(=O)Nc2ccc(Br)cc2)C(c2ccccc2)NC(=O)N1", "note": "(stereo not drawn)", "inhibition": "18% (inactive)"},
      {"compound": "Cc1ccccc1COc1ccc(C=C2C(=O)NC(=S)NC2=O)cc1", "inhibition": "60% (active)"},
      {"compound": "CCOc1ccc(N2C(=O)NC(=O)/C(=C\\c3ccccc3)C2=O)cc1", "inhibition": "0% (inactive)"},
      {"compound": "CC(=O)Nc1ccc2oc(-c3ccc(Cl)cc3)nc2c1", "inhibition": "9% (inactive)"},
      {"compound": "Cc1ccc([N+](=O)[O-])cc1-c1[nH]c(-c2cccc(O)c2)nc1-c1ccccc1", "inhibition": "32% (inactive)"},
      {"compound": "COc1cc(OC)c(/C=C2\\C(=O)NC(=S)N(c3cccc(Cl)c3)C2=O)cc1Br", "inhibition": "9% (inactive)"},
      {"compound": "O=C(Nc1cccc(C(F)(F)F)c1)c1cc([N+](=O)[O-])ccc1Cl", "inhibition": "7% (inactive)"},
      {"compound": "O=C(Nc1nc(-c2ccc([N+](=O)[O-])cc2)cs1)c1ccc(Cl)cc1", "inhibition": "32% (inactive)"},
      {"compound": "CC(=O)n1ccc(C(=O)Nc2ccc(Cl)c(Cl)c2)n1", "inhibition": "2% (inactive)"},
      {"compound": "Clc1cccc(C=Nc2ccc(-c3ccc(N=Cc4cccc(Cl)c4Cl)cc3)cc2)c1Cl", "inhibition": "17% (inactive)"},
      {"compound": "CCOc1ccc(OCCCCOc2ccccc2C)cc1", "inhibition": "18% (inactive)"},
      {"compound": "O=C(O)C1Nc2ccc(F)cc2C2C=CCC12", "note": "(stereo not drawn)", "inhibition": "12% (inactive)"},
      {"compound": "Fc1ccc(CN2CCc3c([nH]c4ccccc34)C2)cc1", "inhibition": "0% (inactive)"},
      {"compound": "O=C(/C=C/c1cccc([N+](=O)[O-])c1)Nc1ccc(-c2nc3ccccc3o2)c(O)c1", "inhibition": "14% (inactive)"},
      {"compound": "COc1ccc(Cc2ccc(OC)cc2)cc1", "inhibition": "5% (inactive)"},
      {"compound": "CCOC(=O)c1ccc(N2NC(=O)/C(=C/c3ccccc3O)C2=O)cc1", "inhibition": "14% (inactive)"},
      {"compound": "CCCN1C(=O)/C(=C\\c2cccc(Cl)c2)SC1=S", "inhibition": "19% (inactive)"},
      {"compound": "Cc1ccc(/C=C2\\SC(=S)N(CCC(=O)Nc3ccc([N+](=O)[O-])cc3O)C2=O)cc1", "inhibition": "52% (active)"},
      {"compound": "O=C1OC(c2ccccc2)=C/C1=C/c1ccc(Cl)cc1", "inhibition": "7% (inactive)"},
      {"compound": "COc1ccc(C(=O)/C=C/c2ccc(NC(=O)c3ccc(I)cc3)cc2)cc1", "inhibition": "60% (active)"},
      {"compound": "Cc1sc(NC(=O)c2ccc(-c3ccccc3)cc2)c(C(N)=O)c1C", "inhibition": "13% (inactive)"},
      {"compound": "Cc1cccc(OCC(=O)Nc2ccccc2C(C)C)c1C", "inhibition": "8% (inactive)"},
      {"compound": "CC1=NN(c2ccc(S(N)(=O)=O)cc2)C(=O)/C1=C\\c1ccc(-c2cc([N+](=O)[O-])ccc2Cl)o1", "inhibition": "46% (inactive)"},
      {"compound": "CCCC1=C(C(=O)OCC)C(c2ccc(Cl)cc2Cl)NC(=O)N1", "note": "(stereo not drawn)", "inhibition": "4% (inactive)"}
    ]}
  ]
}
